Assay outcomes deposited in PubChem by several laboratories.
FXN GAA850 act – increases GAA850 frataxin promoter reporter activity | HEK293 lucGAA850 FXN promoter luciferase reporter, 24 h; percent of 10 µM SAHA response | activation, % at 6 µM | 360,000 compounds, 0.56% hits;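 active means activation above the average of all compounds screened plus 3 SD, cutoff fixed separately per campaign, cut at about 7.5% in these data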;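 further: 0% = DMSO wells and 100% = 10 µM SAHA wells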
HSF1 activator – increases HSF-1 driven luciferase reporter signal. NIH3T3-HGL HSF-1 luciferase reporter, MG132, 8 h; 100% = twice DMSO control signal. activation, % at 9 µM. 300,000 compounds, 1.7% hits. AID 504408;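 active means mean replicate activation of at least 50% with a set share of replicates each reaching 50%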;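 further: 0% = median of the neutral control wells and 100% = twice that signal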
AHR act – activates the human aryl hydrocarbon receptor. P35869. AHR-responsive luciferase reporter cells, luminescence. activation, % at 5 µM. 320,000 compounds, 2.5% hits. AID 2796; in the data active means activation above about 47%;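 further: 0% = vehicle wells and 100% = reference agonist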
Target sequence (P35869 whole entry, looked up): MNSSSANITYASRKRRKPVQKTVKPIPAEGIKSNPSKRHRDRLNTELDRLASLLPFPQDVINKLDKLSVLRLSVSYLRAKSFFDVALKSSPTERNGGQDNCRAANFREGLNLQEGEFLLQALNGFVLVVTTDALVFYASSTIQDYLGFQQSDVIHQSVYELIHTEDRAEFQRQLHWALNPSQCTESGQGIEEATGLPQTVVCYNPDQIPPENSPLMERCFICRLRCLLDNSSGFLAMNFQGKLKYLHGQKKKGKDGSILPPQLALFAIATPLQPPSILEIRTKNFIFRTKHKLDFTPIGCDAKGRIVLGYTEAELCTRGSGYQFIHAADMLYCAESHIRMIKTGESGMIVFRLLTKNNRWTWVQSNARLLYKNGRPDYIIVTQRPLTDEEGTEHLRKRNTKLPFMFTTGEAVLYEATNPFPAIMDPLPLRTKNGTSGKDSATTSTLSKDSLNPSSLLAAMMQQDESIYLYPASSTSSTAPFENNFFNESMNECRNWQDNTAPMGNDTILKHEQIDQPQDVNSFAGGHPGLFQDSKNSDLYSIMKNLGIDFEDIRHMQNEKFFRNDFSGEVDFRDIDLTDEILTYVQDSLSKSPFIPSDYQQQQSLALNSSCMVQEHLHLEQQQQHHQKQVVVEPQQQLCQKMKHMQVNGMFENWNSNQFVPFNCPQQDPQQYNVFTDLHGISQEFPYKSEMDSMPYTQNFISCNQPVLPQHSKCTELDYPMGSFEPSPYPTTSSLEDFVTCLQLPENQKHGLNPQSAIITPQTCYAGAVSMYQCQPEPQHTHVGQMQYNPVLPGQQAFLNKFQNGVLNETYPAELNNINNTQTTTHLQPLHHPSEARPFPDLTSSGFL
NR0B1 inh – inhibitors of human orphan nuclear receptor DAX1 (NR0B1); P51843; HEK293 Gal4-DAX1 luciferase reporter, luminescence; inhibition, % at 6.75 µM; 340,000 compounds, 0.99% hits;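 active means inhibition above the mean over all tested compounds plus 3 SD, cut at about 4.2% in these data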;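 further: 0% = DAX1-transfected cells with DMSO and 100% = empty-vector control cells with DMSO; inhibition shows as a rise in luminescence from relieved DAX1 repression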
HSF1 inh – HSF1 inhibition | NIH3T3-HGL HSE-luciferase, MG132-induced, luminescence 8 h; hits give low values | activity change, negative = inhibition, % at 7.5 µM (by protocol) | 300,000 compounds, 0.77% hits | AID 2098;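 active means more than half of replicate wells show activity change below -50%, luminescence cut by over half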;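 further: luciferase reports HSF-1 transcriptional activity via heat shock element; 0% = median of DMSO wells and -100% = zero luminescence signal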
HSP90 refold inh – HSP90 refolding inhibition in rabbit reticulocyte lysate | luciferase refolding luminescence, 3 h | AID 1789 | inhibition, % at 5.6 µM | 290,000 compounds, 0.91% hits;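 active means inhibition above the screen-wide mean plus 3 SD, computed separately per campaign, cut at about 16% in these data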;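 further: 0% = DMSO wells and 100% = 60 µM geldanamycin wells; inhibitors lower the luminescence because luciferase stays unfolded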
The depositor's hits bear a star. Rows were chosen to be rich in hits. Some 5.9% of all compounds tested hit in one or more screens of this group.

What do the screens show for `CC(C)(C)NC(=O)Cn1c(SCC(=O)NC2CC2)nc2ccccc21`?
FXN GAA850 act: -0.3; HSF1 activator: -2.7; AHR act: 0.4; NR0B1 inh: 4.7*; HSF1 inh: -9.9; HSP90 refold inh: 3.4

Results for O=C(Nc1ccc2c(c1)OCO2)N1CCN(c2ccc(F)cc2)CC1 ?
FXN GAA850 act: 2.6; HSF1 activator: -1.3; AHR act: 58.0*; NR0B1 inh: -0.9; HSF1 inh: -13.3; HSP90 refold inh: -3.9

Results for Cc1cc(NC(=O)C(C)SCC(=O)Nc2cc(Cl)ccc2N2CCN(C)CC2)no1 (stereo unspecified) ?
FXN GAA850 act: -1.7; HSF1 activator: 1.1; AHR act: 1.1; NR0B1 inh: 0.3; HSF1 inh: 1.2

What do the screens show for `COc1ccc2[nH]c3c(=O)n(CCCN4CCOCC4)cnc3c2c1`?
FXN GAA850 act: 2.1; HSF1 activator: -70.3; AHR act: 2.4; NR0B1 inh: 6.2*; HSF1 inh: -63.4*; HSP90 refold inh: 0.7

How did Nc1nc2ncc(CNc3ccc(C(=O)N[C@@H](CCC(=O)O)C(=O)O)cc3)nc2c(=O)[nH]1 do in these assays?
FXN GAA850 act: 0.5; HSF1 activator: 1.8; AHR act: -0.5; NR0B1 inh: 5.2*; HSF1 inh: -0.1; HSP90 refold inh: 2.8

How did Cc1ccc(NC(=O)N2CCc3ccccc32)cc1 do in these assays?
FXN GAA850 act: -0.7; HSF1 activator: 62.8*; AHR act: 7.6; NR0B1 inh: -1.2; HSF1 inh: 39.9; HSP90 refold inh: 16.0

Results for COc1ccc(NC(=O)CN2C(=O)c3ccccc3S2(=O)=O)cc1S(=O)(=O)N1CCOCC1 ?
FXN GAA850 act: 2.6; NR0B1 inh: -0.9

How did CCCc1nnc(NC(=O)c2oc3ccccc3c2COCC)s1 do in these assays?
FXN GAA850 act: -1.9; NR0B1 inh: -1.1

What do the screens show for `CCCNC(=O)C1(C)CCN(C(=O)COc2ccc(Cl)cc2Cl)C1` (stereo unspecified)?
FXN GAA850 act: 1.2

How did CC1=NN(C(N)=S)C(C)(C)C1 do in these assays?
FXN GAA850 act: 0.6; HSF1 activator: -65.6; AHR act: -1.3; NR0B1 inh: 2.9; HSF1 inh: -55.3*; HSP90 refold inh: 2.9

Results for Nc1c(C(=O)Nc2ccc(F)cc2)sc2nc(-c3ccco3)ccc12 ?
FXN GAA850 act: 2.1; HSF1 activator: 17.6; AHR act: 72.2*; NR0B1 inh: 0.1; HSF1 inh: 6.5; HSP90 refold inh: 1.3

What do the screens show for `N#CCc1c(C#N)c(N)nc(N2CCN(C=O)CC2)c1C#N`?
FXN GAA850 act: 1.1; HSF1 activator: -0.9; AHR act: 0.1; NR0B1 inh: -0.7; HSF1 inh: -0.4; HSP90 refold inh: 1.5

How did CC[C@]12CCCN3CCc4c(n(c5ccccc45)[C@@](O)(C(=O)OC)C1)[C@@H]32 do in these assays?
FXN GAA850 act: -5.5; AHR act: 0.1; NR0B1 inh: 5.0*

What do the screens show for `O=c1c2ccccc2[nH]c(=S)n1CCCn1ccnc1`?
FXN GAA850 act: 1.1; HSF1 activator: 20.6; AHR act: 67.7*; NR0B1 inh: 0.7; HSF1 inh: 0.4; HSP90 refold inh: 1.8

What do the screens show for `COc1cccc(NS(=O)(=O)c2ccc3c(c2)NC(=O)C(C)S3)c1` (stereo unspecified)?
FXN GAA850 act: -0.2; HSF1 activator: 2.6; AHR act: -0.1; NR0B1 inh: 0.2; HSF1 inh: -0.9; HSP90 refold inh: 3.4

How did O=C(Nc1ccc(N2CCCCC2)cc1)c1ccccc1 do in these assays?
FXN GAA850 act: 0.2; HSF1 activator: 20.2; AHR act: -2.3; NR0B1 inh: -1.0; HSF1 inh: 14.6; HSP90 refold inh: 27.6*

Results for N/C(=N\c1nc2ccccc2o1)NC(=O)c1ccccc1NC(=O)c1ccccc1 ?
FXN GAA850 act: 0.7; AHR act: 65.6*; NR0B1 inh: 0.2; HSP90 refold inh: 0.9

How did CCc1c(C)sc(NC(=S)N2CCN(CC)CC2)c1C(=O)OC do in these assays?
FXN GAA850 act: 1.7; HSF1 activator: -6.5; AHR act: 18.3; NR0B1 inh: 5.2*; HSF1 inh: -6.7; HSP90 refold inh: -3.9

How did Cn1c2ccccc2c2ncn(CCC3=CCCCC3)c(=O)c21 do in these assays?
FXN GAA850 act: 3.4; HSF1 activator: 61.0*; AHR act: 6.8; NR0B1 inh: 0.2; HSF1 inh: 36.5; HSP90 refold inh: 6.4

What do the screens show for `CCn1c2ccc(F)cc2c2nc3ccccc3nc21`?
FXN GAA850 act: 6.8; HSF1 activator: -11.5; AHR act: 58.5*; NR0B1 inh: 0.3; HSF1 inh: -13.0; HSP90 refold inh: -0.1

How did COc1cc(-c2cc(NC=O)c3ncc(-c4ccc(C(C)=O)cc4)n3c2)ccc1O do in these assays?
FXN GAA850 act: 3.4

What do the screens show for `O=C(O)CCSc1ncnc2sc(-c3ccccc3)cc12`?
FXN GAA850 act: -12.8; HSF1 activator: -65.3; AHR act: -12.3; NR0B1 inh: -0.2; HSF1 inh: -63.7*; HSP90 refold inh: 12.3

Results for COc1ccccc1OCc1ccc(C(=O)NCc2cccnc2)o1 ?
FXN GAA850 act: -0.4; HSF1 activator: 6.1; AHR act: 3.0; NR0B1 inh: 1.7; HSF1 inh: 2.4; HSP90 refold inh: -1.1

What do the screens show for `CC1=CC2=NC(=O)/C(=C\c3cccn3CCOc3cccc(C)c3)C(=N)N2O1`?
FXN GAA850 act: -1.5; HSF1 activator: -10.8; AHR act: 18.4; NR0B1 inh: -1.7; HSF1 inh: -1.6; HSP90 refold inh: -1.0

What do the screens show for `CC(C)C[C@H](CO)Nc1nc(Nc2cccc(Cl)c2)c2ncn(C(C)C)c2n1`?
FXN GAA850 act: -10.0; HSF1 activator: 2.0; AHR act: 18.6; NR0B1 inh: -1.1; HSF1 inh: 3.2

What do the screens show for `O=C(c1ccc(CSc2nc3ccncc3[nH]2)cc1)N1CCN(c2cccc(Cl)c2)CC1`?
FXN GAA850 act: -2.3; HSF1 activator: -13.4; AHR act: 0.1; NR0B1 inh: -3.2; HSF1 inh: -2.0; HSP90 refold inh: -2.3

How did COCCn1c(SCC(=O)N2CCCCCC2)nc2c([nH]c3ccccc32)c1=O do in these assays?
FXN GAA850 act: 1.0; HSF1 activator: -7.1; AHR act: 37.9; NR0B1 inh: 0.7; HSF1 inh: -5.0; HSP90 refold inh: -1.3

What do the screens show for `COc1ccc(C(=O)NCc2nnc(SCC(=O)N3CCC(C)CC3)o2)cc1`?
FXN GAA850 act: -1.8; HSF1 activator: -35.5; AHR act: 0.8; NR0B1 inh: -0.1; HSF1 inh: -9.3; HSP90 refold inh: 0.5

What do the screens show for `O=C(Nc1ccc(F)cc1)N1CCCCCC1`?
FXN GAA850 act: 2.2; HSF1 activator: 7.5; AHR act: 3.2; NR0B1 inh: 0.1; HSF1 inh: 4.8; HSP90 refold inh: 4.4
